Test [1] in a line: NCI Yeast Anticancer Drug Screen. Data for the rad50 strain (AID 155).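 Further: 0% = growth of vehicle-only cultures of the same strain.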 The conditions noted are these: S. cerevisiae rad50 strain growth inhibition; at 50.0 µM; active compounds read high. The gist of the method: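 Relative growth inhibition (compound vs vehicle) was measured in yeast with a defined repair-gene alteration.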
The nature of test [2]: NCI Yeast Anticancer Drug Screen. Data for the mec2-1 strain (AID 157). Conditions: S. cerevisiae mec2-1 strain, at 50.0 µM, active compounds read high. The gist of the method: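 Each compound was tested on mec2-1 yeast, a strain altered in DNA damage repair or cell cycle control. Growth inhibition is reported relative to vehicle.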
A short description of test [3]: NCI Yeast Anticancer Drug Screen. Data for the sgs1 mgt1 strain (AID 161).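 Further: 0% = growth of cultures given vehicle only.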 Conditions: S. cerevisiae sgs1 mgt1 strain, at 50.0 µM, active compounds read high. In a few lines:
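Inhibition of yeast growth, normalised to vehicle-treated controls, is reported for a strain bearing genetic alterations in DNA damage repair.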

A short description of test [4]: NCI Yeast Anticancer Drug Screen. Data for the cln2 rad14 strain (AID 165).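 Further: 0% = growth equal to vehicle treated cultures.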 Conditions: S. cerevisiae cln2 rad14 strain, at 50.0 µM, active compounds read high. In a few lines: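 Test compounds were added to cln2 rad14 yeast cultures; inhibition of growth was then determined by comparison with vehicle treatment.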
Test [5] is described as follows: NCI Yeast Anticancer Drug Screen. Data for the bub3 strain (AID 167). The conditions noted are these: S. cerevisiae bub3 mutant strain, at 50.0 µM, active compounds read high. In a few lines:
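Screening used yeast with an engineered genetic alteration affecting cell cycle control. Compound-exposed cultures were compared with vehicle cultures, and reduced growth was taken as inhibition.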

A short description of test [6]: NCI Yeast Anticancer Drug Screen. Data for the mlh1 rad18 strain (AID 175). Conditions: S. cerevisiae mlh1 rad18 strain growth inhibition; at 50.0 µM; active compounds read high. In a few lines:
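Inhibition values reflect reduced growth of mutant yeast versus vehicle-treated controls following compound exposure; the mutations affect DNA damage repair.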

Molecules are shown by their SMILES. Compounds without any hit were thinned out: in the full panel of roughly 79,000, 15% have a hit. A number with no mark means an inactive call. The source made the active and inactive calls. No stated cut-off is given here; in the data, active means growth inhibition above about 70%; inactive means the rest.

Regarding `CCOC(=O)/C(=N/Nc1ccc(C)cc1)N1C(=S)C=C(C)NN(C)C1=S`, the growth inhibition is -34.3% in test [1]; 4% in test [2]; -31.1% in test [3]; -13.3% in test [4]; -19.7% in test [5]; -30.9% in test [6].
Regarding `Cc1cn(CCCn2cnc3c(=O)[nH]cnc32)c(=O)[nH]c1=O`, the growth inhibition was -13.1% in test [1]; -22.1% in test [2]; -16.7% in test [3]; -3.15% in test [4]; -21.6% in test [5]; -3.25% in test [6].
In the case of `COC1OC(COCc2ccccc2)C(OCc2ccccc2)C(OC)C1O` (stereo not given), the growth inhibition in test [1] was -37.6%; in test [2] it was -3%; in test [3] it was 5.6%; in test [4] it was -40.9%; in test [5], -2.3%; in test [6], -17.6%.
As to `NC(=O)NC(=O)c1ccccc1`, the growth inhibition in test [1] was -10.4%; in test [2] it was -15.2%; in test [3], -10.2%; in test [4], -9.25%; in test [5] it was 3.55%; in test [6], -7.55%.
In the case of `COc1ccc(CCn2cnc3ccccc32)cc1`, the growth inhibition was -44.1% in test [1]; -34.6% in test [2]; -34.5% in test [3]; -4.05% in test [4]; -11.4% in test [5]; -18.9% in test [6].
In the case of `COC(=O)c1sc(=O)n(-c2ccccc2)c1SCc1ccccc1`, the growth inhibition in test [1] is 25.4%; in test [2], -5.15%; in test [3] it was 60%; in test [4], 12.9%; in test [5], 30.8%; in test [6], 18.8%.
`C=C1C2CC[C@@]3(CC[C@@H]4[C@@]5(C)CCC[C@@]4(CN4CCO[C@H]45)[C@@H]3C2)[C@@H]1O`: the growth inhibition was -2.4% in test [1]; -5.9% in test [2]; 11.1% in test [3]; 25.9% in test [4]; 11.2% in test [5]; -5.5% in test [6].
Consider `COC(=O)c1cc(OC)nc(Cl)n1`, for which the growth inhibition was 3.9% in test [1]; 13.2% in test [2]; 1.45% in test [3]; -37% in test [4]; -11.9% in test [5]; 1.9% in test [6].
`CC1(Br)CC2OC3(Br)C=CC(C)(O)C2(CC1=O)C3(C)C` (stereo not given): the growth inhibition in test [1] is 27.2%; in test [2] it was 10.8%; in test [3] it was 13.4%; in test [4], 15.7%; in test [5] it was 20.4%; in test [6], 25.9%.
Regarding `CCN(CC)CCCNc1c2c(nc3ccc(Cl)cc13)CCCC2`, the growth inhibition was -20.1% in test [1]; -9.35% in test [2]; 0.6% in test [3]; -8.1% in test [4]; -11.8% in test [5]; 2.75% in test [6].
On to `CCOC(=O)/C=C/C(=O)NN`, for which the growth inhibition in test [1] was 11.4%; in test [2] it was -6.35%; in test [3], 2.6%; in test [4], -26%; in test [5], 0.4%; in test [6], 5.6%.
Turning to `Cc1nc(NCCNCCO)nc2c1C(=O)Nc1ccccc1N2`, the growth inhibition in test [1] was -43.9%; in test [2], -50.8%; in test [3], -7.65%; in test [4] it was -5.3%; in test [5], -3.9%; in test [6], -38.8%.
`Cc1ccc(C)c(C(=O)c2ccccc2)c1C(=O)O`: the growth inhibition in test [1] was -24.6%; in test [2], 7.8%; in test [3] it was 12.8%; in test [4], -29.9%; in test [5] it was 7.7%; in test [6], -4.15%.
`CCOC1OC(C(O)CO)C(O)C(O)C1O` (stereo not given): the growth inhibition in test [1] is 4.6%; in test [2], -8.7%; in test [3] it was -1.9%; in test [4] it was -56.4%; in test [5], -7.9%; in test [6], -0.6%.
Consider `O=C(/C=C(\c1ccccc1)C1C2C=CC(C2)C1c1ccccc1)c1ccccc1` (stereo not given), for which the growth inhibition is 61.6% in test [1]; 64.2% in test [2]; 91.7% (active) in test [3]; 49% in test [4]; 75.2% (active) in test [5]; 88.8% (active) in test [6].
On to `COc1cc(/C=C/C(=N\NC(N)=S)c2sc(NNC(C)=O)nc2C)ccc1O`, for which the growth inhibition in test [1] was 22.9%; in test [2] it was 6.8%; in test [3] it was 16.3%; in test [4], 21.2%; in test [5], 24.6%; in test [6], 14.8%.
With `Cc1noc2cccc(O)c12`, the growth inhibition is 0.95% in test [1]; 12.6% in test [2]; 15.8% in test [3]; 10.9% in test [4]; 1.25% in test [5]; 34.6% in test [6].
As to `CSc1ccc(OC(=O)Nc2cc(Cl)ccc2C)cc1`, the growth inhibition in test [1] was 4.35%; in test [2] it was 14.8%; in test [3] it was 25.9%; in test [4], -0.6%; in test [5], 38%; in test [6] it was 5.75%.
As to `O=c1ncccn1C1OC(CO)C(O)C1F` (stereo not given), the growth inhibition in test [1] is 4.75%; in test [2] it was -6.7%; in test [3] it was 9.5%; in test [4] it was -7.15%; in test [5], 3.75%; in test [6] it was -1.7%.
In the case of `CCCC/C=C/C1C=CC(CCCCCCCC(=O)OCC)C(C(=O)OCC)C1` (stereo not given) (tested in a mixture with another compound), the growth inhibition was 21% in test [1]; 8.75% in test [2]; 20% in test [3]; 17.4% in test [4]; 2.2% in test [5]; -13.4% in test [6].

The record behind these values is PubChem BioAssay (NCI).
